Source: PubChem BioAssay (National Center for Advancing Translational Sciences (NCATS))
Compounds with a hit are over-represented: about 8.7% of the library has one in this group of screens.
AMA1 RON2 block – AMA1-RON2 (P. falciparum) interaction inhibition; AlphaScreen AMA1-biotinylated RON2 peptide binding; Potency, µM (top dose mostly 58.2 µM), without a hit: at the highest dose activity change, negative = inhibition, actives largely listed as inhibitors; AID 720542; 0.2% of 360,000 active;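 also: 0% = vehicle wells and -100% = peptide control; nearly all actives have a fitted effect of over 45% in size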
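AMA1 (3D7) with his tag at 25 nM final met compounds first, then biotinylated RON2 peptide at 25 nM; detection used donor plus acceptor beads, 10 µg/mL apiece, read by AlphaScreen after 30 min at room temperature.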
Pf growth 48h – inhibits P. falciparum growth in the first generation, 48 h; P. falciparum luciferase growth in erythrocytes, 48 h; Potency, µM (top dose mostly 28.7 µM), for inactives: at the highest dose activity change, negative = inhibition, hits mostly inhibitors; 5.9% of 310,000 active
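Growth was read as firefly luciferase luminescence after a 48 h, 37 C, 5% CO2 exposure of compounds to reporter-bearing P. falciparum cultures (0.1% parasitemia, 2% hematocrit final) in Albumax-supplemented RPMI 1640.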
Vaccinia Venus – vaccinia inhibition (Venus reporter); Vaccinia virus Venus reporter expression, fluorescence; Potency, µM (top dose mostly 36.5 µM), inactives show top-dose activity change, negative = inhibition, actives largely listed as inhibitors; 0.46% of 330,000 active; AID 720580; calls by dose curve; tested in A549 cells; also: nearly all actives have a fitted effect of over 30% in size
Pf growth 96h – inhibits malaria parasite growth, 96 h; P. falciparum luciferase reporter growth, 96 h; Potency, µM (titrated, usually from 28.7 µM), for the others: top-dose activity change, negative = inhibition, most hits filed as inhibitors; 6.9% of 320,000 active; AID 504834
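Plates of compound plus infected erythrocytes (2% hematocrit, 0.05% parasitemia final) incubate 96 hours, 37 C, 5% CO2. Detection reagent added; reduced luminescence from the parasites' luciferase reporter flags inhibition.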
Vaccinia mCherry – vaccinia inhibition (mCherry reporter); 0.63% of 310,000 active; Potency, µM (top dose mostly 36.5 µM), inactives show at the top dose activity change, negative = inhibition, hits mostly inhibitors; AID 720579; Vaccinia virus mCherry reporter infection, fluorescence; calls by dose curve; tested in A549 cells; also: nearly all actives have a fitted effect of over 35% in size
Numbers without * were called inactive; i = inactive; ? = inconclusive; · = not tested or not shown; [ ] = another dose, or the depositor's remark. Unless noted, calls follow the shape of the dose curve; as a rule, active = well fitted curve in the direction sought with a large enough effect; inconclusive = small, poorly fitted or top-dose-only effect, or another doubt; inactive = no such curve, though single readings can be large; an effect the other way counts as inactive or inconclusive. Unless noted, % is scaled to controls: 0 for no effect and ±100 for the full control effect; potency is read from the fitted curve at half-maximal effect.

SMILES	AMA1 RON2 block	Pf growth 48h	Vaccinia Venus	Pf growth 96h	Vaccinia mCherry
CCCCNC(=O)[C@@H]1CC=C[C@@H]2CCN(Cc3ccc(OC)c(OC)c3)C(=O)[C@@H]21	·	·	-7%	·	i
CN(C)c1ccc(/C=C2\C=Nc3ccccc32)cc1	·	·	18%	·	-27%
COc1cccc(NC(=O)/C=C/c2ccc(S(=O)(=O)N3CCOCC3)cc2)c1	3%	?	·	10µM*	·
COc1ccccc1C1c2ccc3ccccc3c2Oc2ncn(CCN(C)C)c(=N)c21 (stereo not drawn)	-18%	3.3µM*	?	2.3µM*	-20%
CCC1Cc2c(nc(N)c3c(N)nc(N4CCCCC4)c(C#N)c23)O1 (stereo not drawn)	5%	?	?	?	-24%
O=C(C1CCC(Cn2c(=O)c3sccc3n(Cc3ccc(F)cc3)c2=O)CC1)N1CCOCC1 (stereo not drawn)	·	·	-16%	·	-16%
CC(=O)OC1CC(C)N(C(=O)c2ccccc2)c2ccc(C)cc21 (stereo not drawn)	-11%	59%	·	·	·
COc1ccccc1NC(=O)N1CCCC(c2nc3c(nnn3Cc3ccc(C)cc3)c(=O)[nH]2)C1 (stereo not drawn)	-2%	9.3µM*	-16%	-6%	-26%
COC(=O)c1c(-c2cccc(C)c2)csc1NC(=O)C1CCCO1 (stereo not drawn)	-27%	13µM*	-5%	4%	i
CCN(CC)S(=O)(=O)c1ccc(N2CCOCC2)c(NC(=O)COc2ccccc2C)c1	-3%	1.9µM*	·	2.9µM*	·
CCOc1ccccc1C1Nc2ccccc2-c2nnc(SCc3ccccc3)nc2O1 (stereo not drawn)	·	·	5%	·	-5%
Cc1ccc(Cl)cc1N1CCN(CC(O)COCc2ccco2)CC1 (stereo not drawn)	?	10%	-17%	12%	-13%
CN(C(=O)c1ccc(NC(=O)Cc2ccc(NC(=O)C3CCCN(C(=O)CCc4ccccc4)C3)cc2)cc1)C1CCCC1 (stereo not drawn)	0%	·	?	·	10µM*
N[C@@]1(C(=O)O)CN[C@@H](C(=O)O)C1	·	·	-16%	·	-3%
Cc1nc2ccc(Cl)cc2c(=O)n1-c1ccc([N+](=O)[O-])cc1	-11%	-16%	-5%	-8%	i
N#CCC(=O)N/N=C/c1c2ccccc2cc2ccccc12	123%	0%	·	7%	·
CC1=C(C(=O)Nc2ccccc2)C(c2ccc(C)o2)n2c(s/c(=C\c3ccco3)c2=O)=N1 (stereo not drawn)	-17%	13µM*	-10%	?	i
CCCn1ncc(CN2CCC(C(=O)Nc3cccc(-c4cccc(F)c4)c3)CC2)c1C	-1%	7.4µM*	?	?	?
CC(C)CCNC(=O)C1CCC(Cn2c(=O)c3sccc3n(CC(=O)NC(C)C)c2=O)CC1 (stereo not drawn)	·	·	-15%	·	-26%
Cc1ccc(S(=O)(=O)c2c(C)nn(C(C)(C)C)c2OC(=O)c2ccc(Br)o2)cc1	-5%	26%	11µM*	19%	?
Cc1cc(NC(=O)c2ccc(Br)c(S(=O)(=O)N3CCCC3)c2)no1	-11%	10µM*	-18%	·	-22%
Cc1cc(C)cc(-n2ccnc2SCC(=O)Nc2ccccc2F)c1	·	·	-3%	·	-16%
CC(C)N(CCCNC(=O)c1ccc(N2CCCC2=O)cc1)Cc1ccccc1	-3%	-4%	·	1.3µM*	·
O=C(COC(=O)/C=C/c1ccc(Cl)cc1Cl)Nc1ccc2c(c1)OCCO2	0%	28%	-2%	2.9µM*	0%
COc1ccc(S(=O)(=O)Nc2ccc(S(=O)(=O)Nc3nccs3)cc2)cc1	-16%	5.2µM*	-7%	15%	10%
SMILES	AMA1 RON2 block	Pf growth 48h	Vaccinia Venus	Pf growth 96h	Vaccinia mCherry
Cc1nc2ccccn2c1C(=O)N/N=C/c1ccc([N+](=O)[O-])o1	?	?	7.1µM*	2.1µM*	?
c1csc(-c2nc(N3CCN(Cc4ccc5c(c4)OCCO5)CC3)c3ccccc3n2)c1	·	·	-14%	·	-18%
COc1ccc(-c2cc(C)no2)cc1S(=O)(=O)NCc1ccc(OC(C)C)cc1	-5%	22%	-16%	10µM*	i
NC(=O)CSC1=N/C(=C\c2ccco2)C(=O)N1c1ccc(OC(F)F)cc1	28%	?	·	0%	·
c1ccc(-c2cnc(-c3ccccn3)nn2)cc1	?	·	-4%	·	-2%
O=C(c1cnn2c(C(F)F)cc(-c3ccccc3)nc12)N1CCN2CCCC2C1 (stereo not drawn)	5%	?	-13%	·	-1%[1.46 µM]
CCC(=O)Nc1ccc(CC)cc1-c1nc2ccccc2n(Cc2ccccc2)c1=O	·	·	-9%	·	-16%
O=C(N/N=C/c1cn(-c2cccs2)nc1-c1ccccc1)c1ccccc1O	64%	?	?	6.6µM*	13µM*
Cc1cc2c(OCC(O)CNCc3ccco3)cccc2[nH]1 (stereo not drawn)	29%	2.9µM*	-27%	3.3µM*	-30%
Cc1ccc2sc(N(CCCN(C)C)C(=O)c3ccc(S(=O)(=O)N(C)C)cc3)nc2c1C	-5%	?	·	?	·
CCOC(=O)C1CCCN(S(=O)(=O)c2cc(Br)cc3c2N(C(=O)CC)CC3)C1 (stereo not drawn)	6%	?	-11%	-18%	-6%
CCC(=NCc1cc(OC)cc(OC)c1)c1c(O)n(C2CCCCC2)c(=O)[nH]c1=O	-20%	?	·	0.83µM*	·
NC(=O)[C@H]1CC2(CC(c3cccc(NC(=O)COc4ccc(Cl)cc4)c3)=NO2)CN1C(=O)Cc1ccc([N+](=O)[O-])cc1 (stereo partly drawn)	0%	8.3µM*	?	12µM*	?
C=C[C@@H]1c2cc(C)ccc2N(S(=O)(=O)c2ccc(C)cc2)[C@H](c2ccc(OC(C)=O)cc2)C1(C#N)C#N	-6%	?	?	?	?
CC(C)(C)NC(=O)CCN(/N=C/c1ccc([N+](=O)[O-])o1)C1=NS(=O)(=O)c2ccccc21	2%[11.6 µM]	-18%	10µM*	?	?
Cc1cc2ccccc2n1CCNC(=O)c1ccccc1F	·	·	0%	·	3%
CC(=O)C1=C(C)NC(SCC(N)=O)=C(C#N)C1CC(C)C (stereo not drawn)	26%	7%	-15%	-11%	-2%
COC(=O)c1c(C)oc2ccc(N(C(=O)c3ccncc3)S(=O)(=O)c3ccc(C)cc3)cc12	-3%	7%	?	·	10µM*
CC(NC(=O)c1cnn2c1NC(=C1CC1)C=C2C(F)F)c1ccncc1 (stereo not drawn)	·	·	-19%	·	-5%
CC(=O)N1c2ccc(S(=O)(=O)N3CCC(C(=O)Nc4ccccn4)CC3)cc2CC1C (stereo not drawn)	0%	?	·	5.9µM*	·
COc1ccc(CCn2c(=N)c(C(=O)NC3CCCC3)cc3c(=O)n4ccccc4nc32)cc1	-8%	?	-10%	?	-19%
COc1cccc2c1ncc1c(-c3ccc(C)cc3)nn(-c3cccc([N+](=O)[O-])c3)c12	·	·	-27%	·	-23%
CC(C)(C)N1C(=O)Cc2c1nc(N)c1c(N)nc(N3CCCCC3CO)c(C#N)c21 (stereo not drawn)	-15%	?	-17%	5.9µM*	i
Cc1cc(C(=O)Nc2ccc(N3CCCC3)c(Cl)c2)ccc1[N+](=O)[O-]	22µM*	8%	-18%	9.3µM*	-21%
O=C(COc1ccccc1Cl)Nc1ccccc1C(=O)Nc1cccc(C(=O)O)c1	-5%	56%	·	26%	·
CCc1nnc(N/N=C/c2c(Cl)cccc2Cl)n1N	54%	?	-9%	91%	-17%
COCCN(C(=O)CCC(=O)Nc1cc(C)on1)C(C(=O)NC(C)(C)C)c1ccc(OC)cc1 (stereo not drawn)	-10%	-1%	-10%	-6%	i
O=C(CSc1nc2ccccc2s1)Nc1cc(S(=O)(=O)N2CCOCC2)ccc1Cl	-3%	?	-7%	?	-24%
